Screens (PubChem BioAssay)
Only some compounds are listed: those with a hit (about 1.4% of all), similar ones and a draw of the others.
HNF4A DNA FP – change in binding of human HNF4 alpha to DNA | 360,000 tested, 0.3% active | HNF4a-FITC DNA binding, fluorescence polarization, 1 h | P41235 | activity change, % at 10 µM; in the data active = activity change above about 30%, passing the limit was not always enough
IDE cell activ – boosts human insulin-degrading enzyme activity in HEK cells; P14735; FAbeta-B cleavage, fluorescence polarization; 0% vehicle, 100% cell-free pure enzyme wells; activation, % at 5.96 µM; 340,000 tested, 0.073% active;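 active = activation above the mean of all tested compounds plus 3 SD, set per screening campaign, cut at about 17% in these data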
Target sequence (P14735 whole entry, looked up): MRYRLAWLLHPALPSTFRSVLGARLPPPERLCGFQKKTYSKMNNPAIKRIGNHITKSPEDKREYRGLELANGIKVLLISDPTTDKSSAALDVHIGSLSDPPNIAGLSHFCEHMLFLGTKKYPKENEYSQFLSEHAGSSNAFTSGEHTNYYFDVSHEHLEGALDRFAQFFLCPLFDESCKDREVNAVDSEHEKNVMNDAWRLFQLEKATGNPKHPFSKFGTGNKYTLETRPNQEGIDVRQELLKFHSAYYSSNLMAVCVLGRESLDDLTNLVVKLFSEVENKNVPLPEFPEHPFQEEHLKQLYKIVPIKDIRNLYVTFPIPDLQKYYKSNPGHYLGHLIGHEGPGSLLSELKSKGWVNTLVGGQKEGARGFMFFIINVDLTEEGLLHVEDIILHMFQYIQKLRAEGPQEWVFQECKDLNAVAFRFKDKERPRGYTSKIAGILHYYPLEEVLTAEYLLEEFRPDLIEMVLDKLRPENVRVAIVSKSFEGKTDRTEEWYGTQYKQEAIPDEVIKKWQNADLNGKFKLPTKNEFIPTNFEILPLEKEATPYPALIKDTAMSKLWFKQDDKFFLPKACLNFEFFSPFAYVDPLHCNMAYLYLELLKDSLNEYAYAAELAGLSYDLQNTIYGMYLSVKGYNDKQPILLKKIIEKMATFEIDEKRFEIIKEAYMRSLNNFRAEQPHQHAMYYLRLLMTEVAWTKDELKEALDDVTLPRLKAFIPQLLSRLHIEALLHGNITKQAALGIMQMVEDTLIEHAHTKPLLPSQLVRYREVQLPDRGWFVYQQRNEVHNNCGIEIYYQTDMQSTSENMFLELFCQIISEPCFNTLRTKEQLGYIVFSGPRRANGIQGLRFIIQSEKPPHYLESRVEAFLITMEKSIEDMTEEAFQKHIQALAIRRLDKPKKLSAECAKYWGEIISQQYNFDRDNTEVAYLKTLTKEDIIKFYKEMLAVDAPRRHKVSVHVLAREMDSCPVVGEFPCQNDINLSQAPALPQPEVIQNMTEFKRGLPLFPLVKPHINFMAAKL
TPT1 inhibitor – blocks Candida albicans tRNA 2'-phosphotransferase. recombinant caTPT1, FP RNA substrate dephosphorylation. inhibition, % at 5 µM. 300,000 tested, 0.81% active;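 active = inhibition above the mean of all tested compounds plus 3 SD, set per screening campaign, cut at about 24% in these data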
CRFR2-BP ag – CRF-BP/CRF-R2 complex agonism; HEK293 CRF-R2/CRF-BP, calcium dye fluorescence (FLIPR); percent of saturating CRF peptide response; activation, % at 13.2 µM; AID 588473; 350,000 tested, 0.46% active;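 active = activation of at least 50%, plus an integration ratio under a set limit after plate pattern correction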
IDE inh – inhibits human insulin-degrading enzyme in HEK cells; 320,000 tested, 0.41% active; AID 434962; inhibition, % at 5.59 µM; FAbetaB cleavage, fluorescence polarization; P14735;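 active = percent inhibition above the average of all tested compounds plus 3 SD, set per screening campaign, cut at about 16% in these data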;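 note: IDE supplied by intact live HEK cells; FP after avidin binding of uncleaved biotin substrate so inhibition keeps polarization high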
HNF4a DNA conf – change in binding of human HNF4 alpha to DNA, retest. shares compounds with HNF4A DNA FP. HNF4A-FITC DNA binding, fluorescence polarization, 1 h. AID 1224897. 210 tested, 99% active. activity change, % at 12.5 µM; call rule not given here
Large screens that a line does not name were inactive (follow-up assays come after a bar, where shown).

N#Cc1cc(Oc2ccc3ccccc3c2)c(-n2nnc3ccccc32)cc1C#N	HNF4A DNA FP 62 | HNF4a DNA conf 36
O=S(=O)(c1ccc(F)cc1)N1CCN(C(=S)NC2CC2)CC1	none (no result: TPT1 inhibitor)
Cc1ccccc1C(=O)NCCCNC(=O)c1ccco1	none
CCN1/C(=N\N)c2cccc3cccc1c23	HNF4A DNA FP 57 | HNF4a DNA conf 72
O=C(/C=C\Nc1ccc2c(c1)OCO2)c1ccc2c(c1)OCO2	HNF4A DNA FP 81 | HNF4a DNA conf 85
N#CC1=C(N)N(c2ccc(F)cc2)C2=C(C1c1ccc(O)cc1)S(=O)(=O)CC2 (configuration not stated)	HNF4A DNA FP 55 (no result: TPT1 inhibitor, IDE inh) | HNF4a DNA conf 52
